# In PMC10943123:
# Assays:
# [1] = target: Nuclear cap-binding protein subunit 1 (UniProt Q09161); assay: cross-linking mass spectrometry
# [2] = target: Cell division cycle 5-like protein (UniProt Q99459); assay: cross-link between two proteins; cross-linking mass spectrometry
# [3] = target: Pre-mRNA-processing-splicing factor 8 (UniProt Q6P2Q9); assay: as above
# [4] = target: Small nuclear ribonucleoprotein-associated proteins B and B' (UniProt P14678); assay: as above
# [5] = target: Splicing factor 3A subunit 2 (UniProt Q15428); assay: as above
# [6] = target: U6 snRNA-associated Sm-like protein LSm4 (UniProt Q9Y4Z0); assay: as above
# [7] = target: U6 snRNA-associated Sm-like protein LSm6 (UniProt P62312); assay: as above
# [8] = target: WD repeat-containing protein 70 (UniProt Q9NW82); assay: as above
# [9] = target: WW domain-binding protein 4 (UniProt O75554); assay: as above
# [10] = target: Zinc finger CCCH domain-containing protein 18 (UniProt Q86VM9); assay: as above
# [11] = target: Cell division cycle 5-like protein (UniProt Q99459); assay: cross-link between two proteins; cross-linking mass spectrometry; other
# Cell division cycle 5-like protein, sequence (Q99459 whole entry): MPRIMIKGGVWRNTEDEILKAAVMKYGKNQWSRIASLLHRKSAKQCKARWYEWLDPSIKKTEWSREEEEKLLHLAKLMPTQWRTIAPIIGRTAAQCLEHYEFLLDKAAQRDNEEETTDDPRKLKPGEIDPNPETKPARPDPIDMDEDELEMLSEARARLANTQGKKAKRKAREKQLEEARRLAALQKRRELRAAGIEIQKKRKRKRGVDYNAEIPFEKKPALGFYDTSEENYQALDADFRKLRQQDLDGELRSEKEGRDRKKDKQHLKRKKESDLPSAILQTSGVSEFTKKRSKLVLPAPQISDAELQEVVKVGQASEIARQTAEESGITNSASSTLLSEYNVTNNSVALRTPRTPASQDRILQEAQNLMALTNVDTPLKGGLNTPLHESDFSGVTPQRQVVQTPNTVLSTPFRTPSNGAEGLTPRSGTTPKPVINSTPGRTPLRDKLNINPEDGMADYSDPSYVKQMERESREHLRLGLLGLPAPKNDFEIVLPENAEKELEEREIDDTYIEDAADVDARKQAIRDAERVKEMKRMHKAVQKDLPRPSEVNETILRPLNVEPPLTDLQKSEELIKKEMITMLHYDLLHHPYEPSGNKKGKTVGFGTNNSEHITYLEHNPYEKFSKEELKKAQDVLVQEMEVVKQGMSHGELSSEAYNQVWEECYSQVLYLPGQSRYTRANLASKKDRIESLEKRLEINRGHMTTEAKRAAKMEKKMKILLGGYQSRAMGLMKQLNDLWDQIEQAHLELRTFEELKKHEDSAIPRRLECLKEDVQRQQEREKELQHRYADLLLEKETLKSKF
# U6 snRNA-associated Sm-like protein LSm4, sequence (Q9Y4Z0 whole entry): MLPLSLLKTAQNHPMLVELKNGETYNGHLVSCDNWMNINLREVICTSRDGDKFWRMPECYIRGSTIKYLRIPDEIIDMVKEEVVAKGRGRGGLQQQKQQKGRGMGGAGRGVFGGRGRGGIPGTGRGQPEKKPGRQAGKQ
# WD repeat-containing protein 70, sequence (Q9NW82 whole entry, the tested form may be a part): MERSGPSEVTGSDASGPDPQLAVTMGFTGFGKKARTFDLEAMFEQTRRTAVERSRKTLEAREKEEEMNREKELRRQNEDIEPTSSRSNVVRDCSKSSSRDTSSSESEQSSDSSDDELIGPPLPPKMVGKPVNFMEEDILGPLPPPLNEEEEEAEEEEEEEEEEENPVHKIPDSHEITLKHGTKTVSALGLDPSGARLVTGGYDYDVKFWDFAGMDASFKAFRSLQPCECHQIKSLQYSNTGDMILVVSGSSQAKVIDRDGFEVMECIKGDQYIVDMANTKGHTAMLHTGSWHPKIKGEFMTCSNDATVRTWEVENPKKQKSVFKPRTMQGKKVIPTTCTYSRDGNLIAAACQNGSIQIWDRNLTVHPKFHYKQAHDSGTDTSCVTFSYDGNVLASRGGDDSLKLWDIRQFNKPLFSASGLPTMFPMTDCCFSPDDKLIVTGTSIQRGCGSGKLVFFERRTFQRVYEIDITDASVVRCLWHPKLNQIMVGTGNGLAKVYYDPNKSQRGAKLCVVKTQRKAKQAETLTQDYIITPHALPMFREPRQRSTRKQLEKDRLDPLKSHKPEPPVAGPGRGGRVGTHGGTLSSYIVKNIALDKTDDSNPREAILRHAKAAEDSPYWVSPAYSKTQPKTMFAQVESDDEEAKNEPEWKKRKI
# WW domain-binding protein 4, sequence (O75554 whole entry, the tested form may be a part): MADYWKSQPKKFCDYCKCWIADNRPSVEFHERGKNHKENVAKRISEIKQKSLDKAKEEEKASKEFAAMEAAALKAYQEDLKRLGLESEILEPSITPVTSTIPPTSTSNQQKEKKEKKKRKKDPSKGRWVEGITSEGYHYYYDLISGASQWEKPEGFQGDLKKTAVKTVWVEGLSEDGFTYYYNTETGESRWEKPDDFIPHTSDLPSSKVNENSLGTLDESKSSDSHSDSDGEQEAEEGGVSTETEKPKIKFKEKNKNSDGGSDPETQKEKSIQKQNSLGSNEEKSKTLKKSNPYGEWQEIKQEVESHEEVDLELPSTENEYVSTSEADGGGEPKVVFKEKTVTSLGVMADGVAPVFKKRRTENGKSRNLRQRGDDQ
# Nuclear cap-binding protein subunit 1, sequence (Q09161 whole entry): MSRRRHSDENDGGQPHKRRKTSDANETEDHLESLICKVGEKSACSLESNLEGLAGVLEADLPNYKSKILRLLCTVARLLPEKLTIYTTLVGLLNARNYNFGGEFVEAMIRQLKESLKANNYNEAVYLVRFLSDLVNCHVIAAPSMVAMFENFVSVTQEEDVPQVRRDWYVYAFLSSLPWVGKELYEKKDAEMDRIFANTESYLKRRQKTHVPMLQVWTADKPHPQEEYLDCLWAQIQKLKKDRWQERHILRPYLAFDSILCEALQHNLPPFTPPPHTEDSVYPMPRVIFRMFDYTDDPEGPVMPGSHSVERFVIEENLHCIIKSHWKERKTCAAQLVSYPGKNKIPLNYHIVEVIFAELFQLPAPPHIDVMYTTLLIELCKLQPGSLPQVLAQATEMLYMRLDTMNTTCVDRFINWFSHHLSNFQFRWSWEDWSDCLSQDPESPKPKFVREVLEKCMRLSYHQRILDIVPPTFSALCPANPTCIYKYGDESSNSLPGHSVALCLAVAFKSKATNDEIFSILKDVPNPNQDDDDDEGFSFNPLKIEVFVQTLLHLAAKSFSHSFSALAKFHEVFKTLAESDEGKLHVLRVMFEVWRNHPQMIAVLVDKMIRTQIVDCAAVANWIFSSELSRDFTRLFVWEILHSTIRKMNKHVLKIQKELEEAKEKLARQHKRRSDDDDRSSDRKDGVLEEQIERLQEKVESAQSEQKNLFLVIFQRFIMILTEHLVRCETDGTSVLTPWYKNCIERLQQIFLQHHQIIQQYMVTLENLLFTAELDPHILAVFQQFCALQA
# Splicing factor 3A subunit 2, sequence (Q15428 whole entry): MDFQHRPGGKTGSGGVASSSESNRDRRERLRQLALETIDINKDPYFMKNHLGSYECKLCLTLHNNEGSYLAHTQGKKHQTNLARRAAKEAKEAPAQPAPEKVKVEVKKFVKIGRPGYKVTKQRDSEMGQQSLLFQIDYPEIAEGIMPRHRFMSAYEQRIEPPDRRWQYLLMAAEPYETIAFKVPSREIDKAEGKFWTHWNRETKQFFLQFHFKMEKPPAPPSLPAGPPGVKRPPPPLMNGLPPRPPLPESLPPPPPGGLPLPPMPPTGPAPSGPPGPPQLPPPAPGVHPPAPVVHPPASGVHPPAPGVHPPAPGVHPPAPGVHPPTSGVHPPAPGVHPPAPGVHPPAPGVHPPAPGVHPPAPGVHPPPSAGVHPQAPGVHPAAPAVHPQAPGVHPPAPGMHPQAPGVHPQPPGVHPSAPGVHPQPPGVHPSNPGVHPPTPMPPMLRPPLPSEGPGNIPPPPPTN
# Peptidyl-prolyl cis-trans isomerase H, O43447, sequence (O43447 whole entry): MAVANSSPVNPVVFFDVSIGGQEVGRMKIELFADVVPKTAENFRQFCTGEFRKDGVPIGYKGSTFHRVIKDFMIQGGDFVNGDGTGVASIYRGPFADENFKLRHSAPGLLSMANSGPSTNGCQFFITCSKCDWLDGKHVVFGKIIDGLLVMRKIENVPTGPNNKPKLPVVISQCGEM
# Zinc finger CCCH domain-containing protein 18, sequence (Q86VM9 whole entry, the tested form may be a part): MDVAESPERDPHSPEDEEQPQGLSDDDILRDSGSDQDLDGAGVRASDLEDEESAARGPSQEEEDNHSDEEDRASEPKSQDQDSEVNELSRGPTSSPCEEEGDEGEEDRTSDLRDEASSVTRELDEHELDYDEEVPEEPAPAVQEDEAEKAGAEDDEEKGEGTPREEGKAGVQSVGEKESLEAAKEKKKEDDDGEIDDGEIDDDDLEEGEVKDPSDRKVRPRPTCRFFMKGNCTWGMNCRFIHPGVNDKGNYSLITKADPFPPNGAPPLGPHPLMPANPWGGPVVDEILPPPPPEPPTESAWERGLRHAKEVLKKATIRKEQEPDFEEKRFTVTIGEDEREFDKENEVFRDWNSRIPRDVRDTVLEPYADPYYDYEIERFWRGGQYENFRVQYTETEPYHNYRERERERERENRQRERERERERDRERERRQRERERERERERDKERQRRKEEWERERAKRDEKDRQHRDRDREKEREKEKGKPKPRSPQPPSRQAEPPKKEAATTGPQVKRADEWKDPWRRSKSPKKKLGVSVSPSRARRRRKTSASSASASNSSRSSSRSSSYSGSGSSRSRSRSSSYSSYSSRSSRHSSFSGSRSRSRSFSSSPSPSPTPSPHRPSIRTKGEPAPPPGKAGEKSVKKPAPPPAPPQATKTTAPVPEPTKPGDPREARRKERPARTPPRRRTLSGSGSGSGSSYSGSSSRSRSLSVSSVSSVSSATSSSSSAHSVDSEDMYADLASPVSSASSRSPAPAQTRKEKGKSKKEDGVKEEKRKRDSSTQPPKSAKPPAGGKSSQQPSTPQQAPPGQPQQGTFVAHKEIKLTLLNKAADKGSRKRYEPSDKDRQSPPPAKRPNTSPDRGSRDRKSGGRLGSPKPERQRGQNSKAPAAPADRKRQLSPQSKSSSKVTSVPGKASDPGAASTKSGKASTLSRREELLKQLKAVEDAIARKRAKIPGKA
# U6 snRNA-associated Sm-like protein LSm6, sequence (P62312 whole entry): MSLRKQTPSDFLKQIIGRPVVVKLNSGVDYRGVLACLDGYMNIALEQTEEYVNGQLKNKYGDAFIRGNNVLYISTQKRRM
substance,measurement,setting,value
"Nuclear cap-binding protein subunit 2, P52298",listed as a hit,[1],yes
"U5 small nuclear ribonucleoprotein 40 kDa protein, Q96DI7",listed as a hit,[2],yes
"Thioredoxin-like protein 4A, P83876",listed as a hit,[3],yes
"U2 small nuclear ribonucleoprotein B'', P08579",listed as a hit,[4],yes
"Splicing factor 3B subunit 4, Q15427",listed as a hit,[5],yes
"U6 snRNA-associated Sm-like protein LSm7, Q9UK45",listed as a hit,[6],yes
"U4/U6 small nuclear ribonucleoprotein Prp3, O43395",listed as a hit,[7],yes
"Pre-mRNA-processing factor 17, O60508",listed as a hit,[8],yes
"Peptidyl-prolyl cis-trans isomerase H, O43447",listed as a hit,[9],yes
"Nuclear cap-binding protein subunit 1, Q09161",listed as a hit,[10],yes
"U5 small nuclear ribonucleoprotein 200 kDa helicase, O75643",listed as a hit,[11],yes
